Rv3671c protease – inhibitors of M. tuberculosis serine protease Rv3671c. 320,000 compounds, 0.048% hits. inhibition, % at 5.96 µM. P9WHR9. AID 2606; in the data active = inhibition above about 38%;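 also: extracellular domain of Rv3671c used as enzyme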
Mtb UGM inh – blocks M. tuberculosis UGM enzyme. inhibition, % at 10 µM. purified UGM, fluorescence polarization probe displacement. P9WIQ1. 320,000 compounds, 0.06% hits; in the data active = inhibition above about 10%, passing the limit was not always enough
Target sequence (P9WIQ1 whole entry, looked up): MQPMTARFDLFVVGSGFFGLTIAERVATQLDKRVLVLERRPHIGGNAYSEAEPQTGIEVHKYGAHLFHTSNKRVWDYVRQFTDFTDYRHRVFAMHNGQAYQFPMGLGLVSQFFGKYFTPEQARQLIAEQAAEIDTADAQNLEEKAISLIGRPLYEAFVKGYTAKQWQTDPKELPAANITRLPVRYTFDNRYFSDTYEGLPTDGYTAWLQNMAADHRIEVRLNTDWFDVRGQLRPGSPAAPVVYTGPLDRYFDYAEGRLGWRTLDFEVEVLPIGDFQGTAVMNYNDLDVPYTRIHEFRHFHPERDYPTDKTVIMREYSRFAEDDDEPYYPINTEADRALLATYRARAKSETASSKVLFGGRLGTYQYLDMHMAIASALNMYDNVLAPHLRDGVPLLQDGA
FBA Mtb inh – inhibits M. tuberculosis FBA enzyme; 360,000 compounds, 2.3% hits; purified M. tuberculosis FBA, fluorescence read-out; inhibition, % at 1 µM; P9WQA3; AID 588726; in the data active = inhibition above about 27%
GDH-TPI counter – inhibits GDH-TPI coupling enzymes, artifact for Mtb FBA screen; inhibition, % at 4.8 µM; AID 588335; GDH-TPI coupled enzyme counterscreen, NADH absorbance; 360,000 compounds, 1.2% hits; in the data active = inhibition above about 30%
A number is an active result; - = inactive; . = no result shown; + = active, no number. Shown are actives, neighbours in structure and some others; about 3.5% of the full set was active somewhere.

SMILES | Rv3671c protease | Mtb UGM inh | FBA Mtb inh | GDH-TPI counter
COc1ccccc1-c1oc2ccccc2c1-c1ccc2c(c1)OCO2 | - | - | - | -
Cc1ccc(S(=O)(=O)NC(C(=O)Oc2ccc3c(C)c(Cl)c(=O)oc3c2)c2ccccc2)cc1 (centres undefined) | - | - | + | -
Cc1[nH]n(-c2ccccc2)c(=O)c1/C=N/NC(=O)c1ccc(O)cc1O | - | - | - | 36
COc1cccc(-c2cc(C(=O)Nc3nc4ccccc4s3)c3ccccc3n2)c1 | - | - | - | 33.3
O=c1c(Oc2ccccc2Br)c(C(F)(F)F)oc2c(CN3CCCC3)c(O)ccc12 | - | - | - | -
Cc1ccc(-c2cc(-c3ccccc3)nc(Cl)n2)cc1 | - | - | - | -
O=C(N/N=C/C1CC=CCC1)c1cc(-c2cccnc2)nc2ccccc12 (centres undefined) | - | - | - | -
Cc1ccc(N2CCN(S(=O)(=O)c3ccc(Cl)s3)CC2C)cc1 (centres undefined) | - | - | - | -
CSCC[C@H]1COC[C@@H](Cc2ccccc2)N1c1ccccc1 | . | . | - | -
CCCC1NC(=O)c2cc3ccccc3cc2-n2c1nc1ccc(F)cc1c2=O (centres undefined) | . | . | - | -
COc1ccccc1N1CCN(C(=O)c2cccc(C(=O)N3CCN(c4ccccc4OC)CC3)c2)CC1 | - | - | - | -
O=C(c1ccc(S(=O)(=O)Nc2ccccc2F)cc1)N1CCN(c2ccccc2O)CC1 | - | - | - | -
O=C(c1cccnc1)c1cc2ccccc2[nH]1 | - | - | - | 35
Cc1ccc(N=C2NC(=O)/C(=C\c3ccsc3)S2)c(C)c1 | - | - | - | 33
O=C(Nc1nc2ccc(S(=O)(=O)N3CCCCC3)cc2s1)c1cccnc1 | - | - | - | 40
Cc1csc2ncc(C(=O)Nc3ccccc3F)c(=O)n12 | - | - | - | 30.8
N/C(=N\N=C\c1ccc(O)c(O)c1)c1nonc1N | - | - | - | 41.2
COc1cccc(-c2cc3nc4c(c(N5CCC6(CC5)OCCO6)n3n2)CCC4)c1 | - | - | - | -
COc1ccc(OC)c(NC(=O)CCN2CCN(c3ccccc3OC)CC2)c1 | - | - | - | -
CC(C)(C)c1cc(NC(=O)C2(C)CCN2C(=O)C2(c3ccccc3)CCCC2)no1 (centres undefined) | . | . | - | -
O=C(OCc1cn([C@H]2C[C@H](c3ccc(Cl)cc3)N(C(=O)C3CCCCC3)C[C@@H]2O)nn1)c1ccccc1 | . | . | - | -
CCN(CC)CCOc1ccc(-c2c(C)c3c(ccc4ccccc43)oc2=O)cc1 | . | . | - | -
O=C(CCCN1C(=O)S/C(=C/C=C/c2ccccc2)C1=O)Nc1ccc(C(=O)O)cc1 | - | - | - | -
COc1ccc(-c2cc(=O)oc3cc(OCC(=O)NCC4CCC(C(=O)O)CC4)ccc23)cc1 (centres undefined) | - | - | - | 33.3
COc1c(O)ccc(/C=N/NC(=O)c2ccc3c(c2)OCCO3)c1[N+](=O)[O-] | - | - | - | 62
SMILES | Rv3671c protease | Mtb UGM inh | FBA Mtb inh | GDH-TPI counter
CN1CCSc2ccc(C(=O)NCc3cccc(F)c3)cc21 | - | - | 113.0 | -
CC1(C)CC(=O)c2sc(N3CCCCC3)nc2C1 | - | - | - | 41.9
Cc1nc2c(sc(=S)n2Cc2ccco2)c(=O)n1CC(=O)Nc1cc(F)ccc1F | - | - | - | -
CCN(C(=O)c1cnc2scc(C)n2c1=O)c1ccccc1C | - | - | - | 30.8
Oc1ccccc1-c1nnc2n1CCCCC2 | . | - | - | -
COc1ccc(S(=O)(=O)N2CCOC2CNC(=O)C(=O)NCc2ccccn2)cc1OC (centres undefined) | . | . | - | -
Nc1c(Cl)ncnc1N/N=C/c1cccc(O)c1 | - | - | - | 41.5
COc1ccccc1-c1cc(C(=O)N/N=C/c2sccc2C)c2ccccc2n1 | - | - | - | -
COc1ccc(CCNC(=O)CC(c2ccccc2)c2cccc(C)c2O)cc1OC (centres undefined) | - | - | - | -
CCOc1ccccc1N(CC(=O)NCCc1ccccc1)C(=O)CCC(=O)Nc1ccccn1 | - | - | - | -
CCOC(=O)c1cnn2c1[nH]c(=O)c1ccccc12 | - | - | 30.0 | -
O=[N+]([O-])c1ccc(Cl)c(-c2ccc(/C=N/n3cnnc3)o2)c1 | - | - | - | 53
Cc1ccc2sc(-c3ccc(NC(=O)/C=C\C(=O)O)cc3)nc2c1 | . | . | + | -
CCNC(=S)NNC(=O)c1cc(-c2cccc(OC)c2)nc2ccccc12 | - | - | - | -
COc1cc(Cl)c(C)cc1NC(=O)CN1CCN(C(=O)C2CC2)CC1 | - | - | - | -
COc1ccc2sc3cccc(NCCN(C)C)c3c(=O)c2c1 | . | . | - | .
Oc1c(Br)cc(/C=N/n2c(-c3ccccc3)n[nH]c2=S)cc1Br | . | - | - | 31
Cn1c(CNC(=O)CCNC(=O)c2ccc(F)c(F)c2)cc(=O)n(C)c1=O | - | - | - | -
C/C(=N\Nc1c([N+](=O)[O-])c(C)nn1C)c1ccc(F)cc1F | - | - | - | 32.9
C=CCNC(=S)N/N=C/c1cn(C)c2ccccc12 | - | - | - | 32
Cc1c(C(=O)Nc2ccc3c(c2)OCCO3)sc2ncnc(N3CCCCC3C)c12 (centres undefined) | - | - | - | 31.3
O=C1NCCc2c1[nH]c1ccccc21 | - | - | 27.2 | -
O=C(CN1C(=O)S/C(=C\c2ccccc2Cl)C1=O)NCCCn1ccnc1 | - | - | - | 35.3
COc1cc(/C(O)=C(\C#N)c2nc3ccccc3[nH]2)cc(OC)c1OC | . | - | - | 38
CCC1=CC(c2ccccc2)n2ncnc2N1 (centres undefined) | - | - | 35.0 | -
SMILES | Rv3671c protease | Mtb UGM inh | FBA Mtb inh | GDH-TPI counter
Cc1ccc(S(=O)(=O)N(C)C)cc1NC(=S)NC12CC3CC(CC(C3)C1)C2 | . | . | + | -
CC1(C)CC(=O)C2=C(C1)Nc1ccccc1NC2c1ccc(F)cc1 (centres undefined) | - | - | - | -
O=C(OCCN1C(=O)c2cccc3c(N4CCOCC4)ccc(c23)C1=O)c1cccc(Cl)c1 | - | 24.5 | . | .
COc1ccccc1C=NN=Cc1ccccc1OC | . | . | - | 31
Cc1ccc(C(=O)N/C(=C\c2ccc(-c3cccc([N+](=O)[O-])c3)o2)C(=O)NCCCN(C)C)cc1 | - | - | - | 59
Cc1nn(C)c(NC(=O)c2ccccc2Cl)c1Cl | - | - | - | -
CC(C)(OC1OC(CO)C(O)C(O)C1O)[C@H]1Oc2ccc3ccc(=O)oc3c2[C@H]1O (some centres undefined) | - | - | 117 | -
COC(=O)c1ccc(NC(=O)c2cc[n+]([O-])cc2)cc1 | - | - | - | -
Cc1ccccc1Cc1c(C)nc2c(C(=O)NCc3ccco3)cnn2c1C | - | - | 48 | -
Cc1n[nH]c(C)c1N1C(=O)c2cccc3c(N4CCCCCC4)ccc(c23)C1=O | - | 13.6 | - | -
Cn1cccc1/C=C1\SC(=S)N(NC(=O)c2ccccc2O)C1=O | - | - | - | 32.9
Cn1c(=O)c2[nH]c(N=NN3CCCCC3)nc2n(C)c1=O | . | . | - | 54
CCOC(=O)c1sc(=S)n(C)c1NC(=O)c1cccc(Br)c1 | - | - | - | -
CCc1ccc(/C=C2\CN(CC)Cc3c2nc2ccccc2c3C(=O)O)cc1 | - | - | - | 44
CCN(CC)c1ccc(C(=O)N/N=C(\C)c2ccc(O)cc2)cc1 | - | - | - | 34
O=C(CSc1nnc(-c2ccccc2F)n1C1CC1)NCc1ccco1 | - | - | - | -
Cc1ccc(C(=O)N/C(=C\c2cccc([N+](=O)[O-])c2)C(=O)NC(Cc2ccccc2)C(=O)O)cc1 (centres undefined) | - | - | - | -
O=C1c2ccccc2NC2(CCCC2)N1N=C1CCCC1 | - | - | - | -
CC(C)(C)N1C(=O)NC(=O)/C(=C\c2ccc3c(c2)CCN3CCCCl)C1=O | - | - | - | 32

High-throughput results as filed in PubChem.
